# TGFb inhibitor – TGF-b pathway inhibition. AID 588855. 410,000 compounds, 1.2% hits. Potency, µM (top dose mostly 46.1 µM), actives largely listed as inhibitors. HepG2 CAGA-GFP TGF-b/SMAD3 reporter, GFP fluorescence, 18 h; TGF-beta stimulated, 500 pg/mL final; further: nearly all actives have a fitted effect of over 65% in size
#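 HEPG2 CAGA-GFP, 1000 cells/well; 2 h settle, 37 C; cpd via pin tool; TGF-b 500 pg/mL final; 18 h, 37 C; GFP imaging ex488/em500-530; %Activity normalised to -TGF-b and +DMSO controls; CRC fit, curve class.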
# HepG2 tox – counter-screen for TGF-b inhibitors: cytotoxicity in HepG2 cells. HepG2 CAGA-GFP viability, ATP luminescence, 18 h. 410,000 compounds, 0.76% hits. Potency, µM (series often up to 46.1 µM), usual class: cytotoxic
#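 CellTiter-Glo luminescence gave cytotoxicity after 18 hours at 37 degrees C. The cells were HepG2 CAGA-GFP in 1% FBS DMEM, stimulated with 500 pg/mL TGF-beta after compound addition. %Activity was normalised to no-cell wells (complete cell-killing) and DMSO (no toxicity), and curves were fitted and classified.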
# TDP1 cell CPT – DT40-hTDP1 cell growth loss with CPT | chicken DT40 Tdp1-/-;hTDP1 cells + 20 nM CPT, ATP luminescence, 48 h | Potency, µM (highest dose often 46.2 µM), hits mostly inhibitors | 420,000 compounds, 12% hits; further: nearly all actives have a fitted effect of over 55% in size
#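 Chicken DT40 Tdp1-/- cells stably complemented with human TDP1 were seeded at 400 cells/well in medium containing 20 nM camptothecin, exposed to pin-transferred compounds, and grown at 37 °C for at least 48 hr. Viability was read as ATP luminescence.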
# DT40 TDP1 no CPT – qHTS for Inhibitors of human tyrosyl-DNA phosphodiesterase 1 (TDP1): qHTS in cells in absence of CPT; DT40 Tdp1-/- hTDP1 cells, no CPT, ATP luminescence, 48 h; Potency, µM (doses to about 46.2 µM), usual class: inhibitors; 420,000 compounds, 15% hits; AID 686978, 2013; further: nearly all actives have a fitted effect of over 55% in size
#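 Cells were dispensed at 400 per well, compounds added by pin tool, plates incubated ≥48 hr at 37 °C, then CellTiter-Glo added for 30 min at room temperature before luminescence reading. Line: DT40 Tdp1-/- complemented with hTDP1; camptothecin omitted.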
# ASM inhibitor – inhibitors of human secretory acid sphingomyelinase | P17405 | placental ASM, HMU-PC fluorogenic substrate, 60 min | Potency, µM (titrated, usually from 57.5 µM), usual class: inhibitors | 340,000 compounds, 0.006% hits
# Target sequence (P17405 47-631 limits assumed): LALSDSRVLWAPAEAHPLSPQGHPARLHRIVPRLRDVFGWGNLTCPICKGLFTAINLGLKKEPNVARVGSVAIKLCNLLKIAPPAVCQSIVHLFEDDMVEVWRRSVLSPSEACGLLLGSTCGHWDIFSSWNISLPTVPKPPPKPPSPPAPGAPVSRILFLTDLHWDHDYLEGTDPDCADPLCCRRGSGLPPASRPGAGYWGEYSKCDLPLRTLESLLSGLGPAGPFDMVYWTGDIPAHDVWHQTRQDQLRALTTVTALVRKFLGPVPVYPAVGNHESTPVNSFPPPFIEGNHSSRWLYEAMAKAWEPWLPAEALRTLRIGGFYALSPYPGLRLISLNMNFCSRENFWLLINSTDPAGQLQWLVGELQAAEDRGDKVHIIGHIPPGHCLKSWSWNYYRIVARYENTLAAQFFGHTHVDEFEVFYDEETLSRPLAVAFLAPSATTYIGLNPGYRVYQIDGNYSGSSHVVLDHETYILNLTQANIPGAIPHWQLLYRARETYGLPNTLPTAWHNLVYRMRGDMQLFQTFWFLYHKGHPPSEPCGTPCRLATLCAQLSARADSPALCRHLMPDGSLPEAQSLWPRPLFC
#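 Steps: dispense placental human ASM, pin compound, wait 10 min at room temperature, add HMU-PC0 substrate at 9 uM final, incubate 60 min at 37 °C, add stop solution raising pH to 10, read fluorescence.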
# IL1B secr inh – blocks inflammasome-driven IL-1 beta release | activity change, % at 57.5 µM | THP-1 LPS/ATP IL-1B secretion, AlphaLISA, 16 h; stronger effect = lower value | 360,000 compounds, 4.7% hits; in the data active means activity change below about -50%; inconclusive means mostly about -30% to -49%
#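 THP-1 cells pretreated 1 hr with compounds (up to 57.5 uM final), then stimulated with LPS (250 ng/mL final) plus ATP (1.25 mM final); secreted IL-1B measured by AlphaLISA after 16 hr, decreased signal indicating inhibition.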
# Numbers stand for hits; – = inactive; ? = inconclusive; · = not tested or not shown; [ ] = remark or other dose. Most compounds without a hit are left out; they make up all but 19% or so of the library. Unless noted, the call rests on the fitted dose curve; in most records, active means well fitted curve in the direction sought with a large enough effect; inconclusive means small, poorly fitted or top-dose-only effect, or another doubt; inactive means no such curve, though single readings can be large; an effect the other way counts as inactive or inconclusive.
SMILES,TGFb inhibitor,HepG2 tox,TDP1 cell CPT,DT40 TDP1 no CPT,ASM inhibitor,IL1B secr inh
C=CCC(COCc1ccccc1)NS(=O)(=O)c1ccccc1Br (stereo unspecified),?,–,?,?,–,–
CCOC(=O)c1cnc2cc(Cl)c(OC)cc2c1Nc1ccc(Br)cc1C,–,–,–,–,·,·
CC(=O)c1cccc(NC(=O)Cc2coc3cc4c(cc23)CCC4)c1,–,–,?,6.5µM,–,–
Cc1cccc(C)c1NC(=O)Cn1c(=O)n(Cc2ccccc2)c(=O)c2c(C)c(C(=O)N(C)C)sc21,–,–,16µM,?,·,·
Clc1cccc(Cl)c1CO/N=C/c1c(-c2ccccc2)nc2n1CCS2,?,–,18µM,21µM,–,–
COc1ccc(Cc2noc(-c3ccc([N+](=O)[O-])cc3)n2)cc1OC,?,–,26µM,?,–,–
CCC(O)CNC(=O)c1cnn(-c2ncc3c(n2)-c2ccc(OC)cc2CC3)c1C1CC1 (stereo unspecified),·,·,–,–,·,·
O=C(O)Cn1nc(-c2ccccc2)oc1=O,–,–,–,–,–,–
CCc1ccc2oc(C(=O)N3CCN(c4ccc(OC)cc4)CC3)cc(=O)c2c1,–,–,–,?,–,-84.4
COc1ccc(OCC(NS(=O)(=O)c2ccc(-n3cnnn3)cc2)C(C)C)cc1 (stereo unspecified),–,–,–,–,–,–
Cc1noc(C)c1NC(=O)N(C)C[C@H]1Oc2ccc(NC(=O)C3CC3)cc2C(=O)N([C@H](C)CO)C[C@@H]1C,–,–,?,?,–,–
COc1ccccc1CNc1nc2cc(-c3ccc(OC)c(OC)c3)sc2c(=O)n1C,?,–,23µM,16µM,·,–
CC(=O)c1ccc(NC(=O)C2CCCN(C(=O)c3ccc(Cl)cc3)C2)cc1 (stereo unspecified),–,–,25.9µM,20.6µM,–,–
CSc1ccc(CN(C)C(=O)COc2ccc(C(=O)c3ccccc3)cc2)cc1,?,–,?,14.6µM,–,–
Cc1ccc(C(=O)CCC(=O)OC(C)C(=O)NC2CCCCC2C)cc1 (stereo unspecified),–,–,–,–,–,–
COc1cc(-c2cc(C)c3c(OC)ccc(OC)c3n2)cc2c1OCCN(C(=O)Cn1nc(C)cc1C)C2,·,·,–[9.04 µM],–,·,·
Cc1ccc(-n2c(=O)c3c(C)c(C)sc3n(Cc3ccc(F)cc3Cl)c2=O)cc1C,–,–,–,–,·,·
CC(C)(C)N=C1NN=C(c2cc3ccccc3o2)CS1,–,–,?,23µM,–,–
CCc1cc(C(=O)N2CCCC(C(=O)c3cccc(OC(C)C)c3)C2)n(C)n1 (stereo unspecified),–,–,16µM,18µM,–,–
CCC(C)c1ccccc1NC(=O)COc1ccc(-n2cnnn2)cc1 (stereo unspecified),–,–,–,–,–,–
CCN(c1ccc(C)cc1C)S(=O)(=O)c1nnc(NC(=O)c2ccccc2OC)s1,–,–,?,16.4µM,·,·
COC(=O)CCSc1cc(NCCOC(C)=O)c([N+](=O)[O-])c2nonc12,?,–,11µM,18µM,–,-97
CCS(=O)(=O)N1CCC(C(=O)NCCc2ccccc2)CC1,–,–,–,–,–,–
N#Cc1ccc(-c2cccs2)nc1SCc1c(F)cccc1Cl,–,–,0.82µM,0.651µM,·,·
CN(C)CCNC(=O)c1ccc(-n2c(-c3ccccc3)cc3c2CCCC3)cc1,?,17.8µM,?,16.4µM,·,·
SMILES,TGFb inhibitor,HepG2 tox,TDP1 cell CPT,DT40 TDP1 no CPT,ASM inhibitor,IL1B secr inh
O=[N+]([O-])c1ccc(N2CCCCC2)s1,–,–,–,–,–,–
Cc1ccc(-c2nnc(Cc3ccc([N+](=O)[O-])cc3)o2)cc1,–,–,–,?,–,–
N#CCCn1cc(CNC2CCC(O)CC2)c2ccccc21 (stereo unspecified),–,–,–,–,–,–
CC(=O)Nc1cccc(C(=O)OC2CCOC2=O)c1 (stereo unspecified),–,–,–,–,–,–
COc1ccccc1N1CCN(C(=O)c2cnn(-c3ccc(F)cc3F)c2C2CCNCC2)CC1,–,–,–,18.4µM,·,·
COc1ccc(/C=N/NC(=O)c2nn(-c3ccccc3)c(=O)c3c(N)scc23)cc1,–,–,10µM,8.2µM,–,–
CCCCCCCC(=O)NNC(=O)c1c(O)c2ccccc2[nH]c1=O,–,–,?,–,–,–
Cc1cc(NC(=O)CS(=O)(=O)c2cn(Cc3ccc(F)cc3)c3ccccc23)no1,–,–,21µM,10µM,–,–
CC(CCc1ccccc1)NC(=O)CCC1CCCC1 (stereo unspecified),–,–,–,–,–,–
CN1C(=O)C(=O)/C(=C(/O)c2ccc(Br)cc2)C1c1cccc([N+](=O)[O-])c1 (stereo unspecified),–,–,–,–,–,–
COc1cccc(CN(C)C(=O)CCNC(=O)c2ccco2)c1,–,–,–,–,–,–
COc1ccc(NC(=O)CN(C)C(=O)c2cn(-c3ccccc3)nc2-c2ccc(Cl)cc2)cc1,?,–,?,15µM,–,-60
CNC(=O)c1cc(S(=O)(=O)N2CC(C)OC(C)C2)ccc1N1CCOCC1 (stereo unspecified),–,–,–,?,–,–
Cc1ccc(C)c(NC(=O)/C(C#N)=C/c2cn(CC(=O)NCc3ccco3)c3ccccc23)c1,?,–,16.4µM,?,–,–
COc1cccc(-c2nc(CS(=O)(=O)CC(=O)NCC(C)c3ccccc3)c(C)o2)c1 (stereo unspecified),?,–,?,–,–,–
CCOC(=O)[C@]12CCC=C1N(Cc1ccc3c(c1)OCO3)C(=O)[C@H](CC(=O)NCCC(C)C)C2,·,·,?,18.4µM,·,–
CCOc1ccccc1NC(=O)c1cc(SC)ccc1Cl,–,–,?,18µM,–,–
CCCNC(=S)N1CCN(c2nc(-c3ccc(C)cc3)cs2)CC1,?,–,?,?,–,–
O=C(c1ccco1)c1nnn(Cc2ccccc2)c1-c1ccccc1,–,–,?,20.6µM,–,–
Cc1cc(C)nc(SCC(=O)NN=C2CCCC2)n1,–,–,?,21µM,–,–
CCCCNC(=O)C[C@@H]1C[C@@]2(C(=O)OC)CC(C)(C)CC=C2N(Cc2ccc3c(c2)OCO3)C1=O,·,·,16.4µM,?,·,–
Cc1sc2nc(CN3CCOCC3)nc(NS(=O)(=O)c3ccccc3)c2c1C,–,–,–,–,–,–

# Compound activity from PubChem BioAssay.
